Measurements as given in PubChem BioAssay (EPA / NIEHS).
Inconclusive results are not listed. Calls of active or inactive are those of the source. The calls were made as follows, unless noted: active = hit-call score of the fitted dose curve at least 0.9, where 1 is the maximum; inconclusive = response in the unintended direction; inactive = score below 0.9.

What was measured:
[1] = tested on: Sodium/Iodide Symporter (NIS), SLC5A5 (gene 6528); assay: CPHEA_Stoker_NIS_Inhibition_RAIU: CPHEA's Radioactive Iodide Uptake (RAIU) Assay for Sodium/Iodide Symporter (NIS) Inhibition, Stoker and Laws Labs (AID 2283841)
Method in brief: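 HEK293T cells stably expressing human NIS (hNIS-HEK293T-EPA) were exposed to test chemicals at 0.001–100uM (0.5% final DMSO) with 125I at a final 329pM in HBSS/10mM HEPES pH 7.4. After 2 hours at room temperature and ice-cold washes, intracellular 125I was counted as CPM and normalized to DMSO wells.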

[2] = CPHEA_Stoker_NIS_Cytotoxicity: Cytotoxicity Assessment for CPHEA's Radioactive Iodide Uptake (RAIU) Assay for Sodium/Iodide Symporter (NIS) Inhibition, Stoker and Laws Labs (AID 2283897)
Method in brief: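 hNIS-HEK293T-EPA human kidney cells were exposed for 2 hours at room temperature to test chemicals (0.001–100uM, 0.5% final DMSO) in HEPES-buffered HBSS, pH 7.4. Viability was read as ATP content by luciferase bioluminescence, loss of signal versus DMSO.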

[3] = CEETOX_H295R_11DCORT_noMTC: CeeTox H295R High-throughput Steroidogenesis Assay for 11-Deoxycortisol (11DCORT), maximum tolerated concentration (MTC) filtered results only (AID 2283911; active = hit-call score of the fitted dose curve at least 0.9, where 1 is the maximum; inactive = score below 0.9); details: actives raise or lower the signal
Method in brief: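 Values carry no filtering for maximum tolerated concentration: medium from forskolin-primed (10 uM, 48 h) H295R cells after 48 h chemical exposure (0.1% DMSO) was MTBE-extracted, and 11-deoxycortisol quantified by reverse-phase HPLC-MS/MS. Fitting was bidirectional against DMSO.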

[4] = CEETOX_H295R_OHPREG_noMTC: CeeTox H295R High-throughput Steroidogenesis Assay for OH-Pregnenolone (OHPREG), maximum tolerated concentration (MTC) filtered results only (AID 2283912; active = hit-call score of the fitted dose curve at least 0.9, where 1 is the maximum; inactive = score below 0.9); details: actives raise or lower the signal
Method in brief: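 H295R cells prestimulated 48 h with 10 uM forskolin, then exposed 48 h to compound (0.1% DMSO). 17alpha-hydroxypregnenolone in medium measured by MTBE extraction and HPLC-MS/MS; bidirectional fit vs DMSO, concentrations not MTT/MTC-filtered.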

[5] = CEETOX_H295R_OHPROG_noMTC: CeeTox H295R High-throughput Steroidogenesis Assay for OH-Progesterone (OHPROG), maximum tolerated concentration (MTC) filtered results only (AID 2283914; active = hit-call score of the fitted dose curve at least 0.9, where 1 is the maximum; inactive = score below 0.9); details: actives raise or lower the signal
Method in brief: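 H295R cells prestimulated 48 h with 10 uM forskolin, then exposed 48 h to chemical (0.1% DMSO final). 17alpha-hydroxyprogesterone in medium quantified by HPLC-MS/MS after MTBE extraction; bidirectional fitting versus DMSO, concentrations not MTC-filtered.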

[6] = CEETOX_H295R_CORTISOL_noMTC: CeeTox H295R High-throughput Steroidogenesis Assay for Cortisol, maximum tolerated concentration (MTC) filtered results only (AID 2283916; active = hit-call score of the fitted dose curve at least 0.9, where 1 is the maximum; inactive = score below 0.9); details: actives raise or lower the signal
Method in brief: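 H295R human adrenal cells prestimulated 48 h with 10 uM forskolin, then exposed 48 h to chemical in 0.1% DMSO; cortisol in medium quantified by HPLC-MS/MS; bidirectional fit vs DMSO baseline, concentrations not MTT-filtered for MTC.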

[7] = CEETOX_H295R_CORTIC_noMTC: CeeTox H295R High-throughput Steroidogenesis Assay for Corticosterone (CORTIC), maximum tolerated concentration (MTC) filtered results only (AID 2283917; active = hit-call score of the fitted dose curve at least 0.9, where 1 is the maximum; inactive = score below 0.9); details: actives raise or lower the signal
Method in brief: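 H295R adrenal cells pre-stimulated 48 h with 10 uM forskolin, then exposed 48 h to chemical in 0.1% DMSO; corticosterone in medium quantified by HPLC-MS/MS, fitted bidirectionally versus DMSO without MTT-based concentration filtering.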

[8] = CEETOX_H295R_ANDR_noMTC: CeeTox H295R High-throughput Steroidogenesis Assay for Androstenedione (ANDR), maximum tolerated concentration (MTC) filtered results only (AID 2283915; active = hit-call score of the fitted dose curve at least 0.9, where 1 is the maximum; inactive = score below 0.9); details: actives raise or lower the signal
Method in brief: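 H295R cells, passage 10 or below, prestimulated 48 h with 10 uM forskolin, then exposed 48 h to chemical in 0.1% DMSO. Medium androstenedione extracted with MTBE, quantified by HPLC-MS/MS; concentrations not MTC-filtered; bidirectional fit versus DMSO.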

[9] = tested on: frog Estrogen Receptor (ER2), gene 100174814; assay: ATG_frER2_XSP2: Attagene TRANS-FACTORIAL Multi-Species (XSP2) HepG2 Assay for frog Estrogen Receptor (ER2) (AID 2283828)
Method in brief: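 HepG2 cells transiently transfected with multiplexed GAL4-UAS reporter units expressing chimeric frog ER2–Gal4 protein; reporter mRNA measured 24 h after chemical dosing by RT-PCR, fluorescent labeling and capillary electrophoresis. Gain-of-signal fitted relative to DMSO baseline.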

[10] = target: Peroxisome proliferator-activated receptor gamma (Homo sapiens) (UniProt P37231); assay: ATG_hPPARg_XSP2: Attagene TRANS-FACTORIAL Multi-Species (XSP2) HepG2 Assay for human Peroxisome Proliferator-activated Receptor gamma (PPARg) (AID 2283829);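 also: actives raise reporter mRNA above DMSO so AC50 reflects PPARg activation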
Method in brief: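 Reporter transcripts were measured by RT-PCR, fluorescent labeling, HpaI digestion and capillary electrophoresis, relative to DMSO, 24 h post-dosing. Transiently transfected HepG2 expressed NR-Gal4 chimeras regulating GAL4-UAS reporters; medium contained 3 nM 6-alpha-fluorotestosterone plus 1.5 nM norgestrel.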

[11] = target: mouse Peroxisome Proliferator-activated Receptor gamma (PPARg), Pparg (gene 19016) (UniProt P37238); assay: ATG_mPPARg_XSP2: Attagene TRANS-FACTORIAL Multi-Species (XSP2) HepG2 Assay for mouse Peroxisome Proliferator-activated Receptor gamma (PPARg) (AID 2283830);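 also: hits are gains in reporter mRNA above DMSO so AC50 marks activation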
Method in brief: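 HepG2 cells transiently transfected with GAL4-UAS reporter units for chimeric NR-Gal4 proteins including mouse PPARg, exposed 24 h; medium contained 3 nM 6-alpha-fluorotestosterone and 1.5 nM norgestrel. Reporter mRNA quantified by RT-PCR, HpaI digestion and capillary electrophoresis, vs DMSO.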

[12] = target: Nuclear receptor subfamily 1 group I member 2 (Mus musculus) (UniProt O54915); assay: ATG_mPXR_XSP2: Attagene TRANS-FACTORIAL Multi-Species (XSP1) HepG2 Assay for mouse Pregnane X Receptor (PXR) (AID 2283831)
Method in brief: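 Reporter transcripts measured after 24 h dosing by RT-PCR with 6-FAM labelling, HpaI digestion and capillary electrophoresis. Transiently transfected HepG2 with NR-Gal4 chimeras; increase over DMSO baseline scored.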

[13] = target: zebrafish Thyroid Hormone Receptor alpha (TRa), thraa (gene 30670) (UniProt Q98867); assay: ATG_zfTRa_XSP2: Attagene TRANS-FACTORIAL Multi-Species (XSP1) HepG2 Assay for zebrafish Thyroid Hormone Receptor alpha (TRa) (AID 2283832);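 also: actives raise zebrafish TRa-Gal4 reporter transcript above DMSO baseline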
Method in brief: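 HepG2 cells transiently transfected with multiplexed GAL4-UAS reporter units expressing chimeric NR-Gal4 proteins; 24 h after dosing, reporter mRNA measured by RT-PCR, FAM labelling, HpaI digestion and capillary electrophoresis; gain of signal versus DMSO baseline.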

[14] = tested on: zebrafish Peroxisome Proliferator-activated Receptor gamma (PPARg), gene 557037; assay: ATG_zfPPARg_XSP2: Attagene TRANS-FACTORIAL Multi-Species (XSP2) HepG2 Assay for zebrafish Peroxisome Proliferator-activated Receptor gamma (PPARg) (AID 2283833);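 also: actives increase reporter signal over DMSO so AC50 reflects activation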
Method in brief: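 After 24 h chemical exposure, RNA from transiently transfected HepG2 (chimeric NR-Gal4 TRANS reporters) was reverse-transcribed, PCR-amplified, 6-FAM-labelled, HpaI-cut and sized by capillary electrophoresis. Induction was scored in the positive direction relative to DMSO.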

[15] = tested on: turtle Thyroid Hormone Receptor, alpha (TRa), gene 101949057; assay: ATG_trTRa_XSP2: Attagene TRANS-FACTORIAL Multi-Species (XSP1) HepG2 Assay for turtle Thyroid Hormone Receptor, alpha (TRa) (AID 2283834);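 also: hits raise reporter mRNA over the DMSO baseline so AC50 marks activators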
Method in brief: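 Turtle TRa-Gal4 chimera activity in transfected human HepG2 cells: reporter transcripts quantified by RT-PCR, 6-FAM labelling and capillary electrophoresis 24 h post-dosing; positive direction versus DMSO, medium containing 3 nM 6-alpha-fluorotestosterone and 1.5 nM norgestrel.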

[16] = ATG_M_61_XSP2: Attagene TRANS-FACTORIAL Multi-Species (XSP2) HepG2 Assay for M61 Transcription Factor (Internal Marker) (AID 2283835; active = hit-call score of the fitted dose curve at least 0.9, where 1 is the maximum; inactive = score below 0.9;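 also: active means a rise in signal above the DMSO baseline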)
Method in brief: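 HepG2 cells transiently transfected with multiple GAL4-UAS reporter units; reporter mRNA measured 24 h after dosing by RT-PCR, fluorescent labelling and capillary electrophoresis. Medium contained 3 nM 6-alpha-fluorotestosterone and 1.5 nM norgestrel; internal marker, DMSO baseline.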

[17] = target: zebrafish Thyroid Hormone Receptor beta (TRb), thrb (gene 30607) (UniProt Q9PVE4); assay: ATG_zfTRb_XSP2: Attagene TRANS-FACTORIAL Multi-Species (XSP1) HepG2 Assay for zebrafish Thyroid Hormone Receptor beta (TRb) (AID 2283836);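 also: potency for induction of reporter signal above DMSO so agonist direction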
Method in brief: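 HepG2 cells transiently transfected with multiplexed GAL4-UAS reporter units expressing chimeric NR-Gal4 proteins; read 24 h after dosing. Reporter mRNA quantified by RT-PCR, 6-FAM labelling, HpaI digest and capillary electrophoresis; gain of signal fitted relative to DMSO.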

[18] = target: human Thyroid hormone Receptor alpha (TRa), THRA (gene 7067) (UniProt P10827); assay: ATG_hTRa_XSP2: Attagene TRANS-FACTORIAL Multi-Species (XSP2) HepG2 Assay for human Thyroid hormone Receptor alpha (TRa) (AID 2283838)
Method in brief: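 HepG2 cells transiently transfected with multiplexed GAL4-UAS reporter units and exogenous NR-GAL4 chimeras; 24 h chemical exposure with 3 nM 6-alpha-fluorotestosterone and 1.5 nM norgestrel present. Reporter mRNA measured by RT-PCR, FAM labelling, HpaI digestion, capillary electrophoresis; gain-of-signal versus DMSO.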

[19] = target: frog Thyroid hormone Receptor alpha (TRa), thra-a (gene 397942) (UniProt P15204); assay: ATG_frTRa_XSP2: Attagene TRANS-FACTORIAL Multi-Species (XSP2) HepG2 Assay for frog Thyroid hormone Receptor alpha (TRa) (AID 2283839);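 also: AC50 reflects induction of frog TRa-driven reporter mRNA above DMSO baseline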
Method in brief: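 Reporter transcripts were measured by RT-PCR with capillary electrophoresis after 24 h dosing of HepG2 carrying transiently transfected multi-reporter units, including a chimeric frog TRa-GAL4 construct. Activity was taken as increase over DMSO vehicle.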

[20] = target: human Thyroid hormone Receptor beta (TRb), THRB (gene 7068) (UniProt P10828); assay: ATG_hTRb_XSP2: Attagene TRANS-FACTORIAL Multi-Species (XSP2) HepG2 Assay for human Thyroid hormone Receptor beta (TRb) (AID 2283840);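 also: actives raise reporter mRNA so potency reflects agonist-like gain of signal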
Method in brief: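 Activity of exogenous human TRb–Gal4 fusion measured by reporter mRNA from RT-PCR and capillary electrophoresis, 24 h after dosing transfected HepG2. 6-alpha-fluorotestosterone (3 nM) and norgestrel (1.5 nM) present. Gain-of-signal fit relative to DMSO.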

Measured: AC50

zebrafish Thyroid Hormone Receptor alpha (TRa), thraa (gene 30670), sequence (Q98867 whole entry, looked up, the tested form may be a part): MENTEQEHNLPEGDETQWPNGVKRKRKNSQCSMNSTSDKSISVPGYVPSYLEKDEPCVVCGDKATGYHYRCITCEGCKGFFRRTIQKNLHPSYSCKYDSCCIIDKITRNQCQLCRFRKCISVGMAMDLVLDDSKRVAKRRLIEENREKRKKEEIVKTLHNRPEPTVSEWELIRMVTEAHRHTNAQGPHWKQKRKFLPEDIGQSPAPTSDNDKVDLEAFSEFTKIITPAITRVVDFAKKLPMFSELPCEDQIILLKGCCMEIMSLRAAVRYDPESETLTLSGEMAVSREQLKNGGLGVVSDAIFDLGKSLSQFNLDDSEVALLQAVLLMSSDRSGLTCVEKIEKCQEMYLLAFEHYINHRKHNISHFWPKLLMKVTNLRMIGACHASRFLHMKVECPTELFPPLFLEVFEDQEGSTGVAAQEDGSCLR
frog Thyroid hormone Receptor alpha (TRa), thra-a (gene 397942), sequence (P15204 whole entry, looked up, the tested form may be a part): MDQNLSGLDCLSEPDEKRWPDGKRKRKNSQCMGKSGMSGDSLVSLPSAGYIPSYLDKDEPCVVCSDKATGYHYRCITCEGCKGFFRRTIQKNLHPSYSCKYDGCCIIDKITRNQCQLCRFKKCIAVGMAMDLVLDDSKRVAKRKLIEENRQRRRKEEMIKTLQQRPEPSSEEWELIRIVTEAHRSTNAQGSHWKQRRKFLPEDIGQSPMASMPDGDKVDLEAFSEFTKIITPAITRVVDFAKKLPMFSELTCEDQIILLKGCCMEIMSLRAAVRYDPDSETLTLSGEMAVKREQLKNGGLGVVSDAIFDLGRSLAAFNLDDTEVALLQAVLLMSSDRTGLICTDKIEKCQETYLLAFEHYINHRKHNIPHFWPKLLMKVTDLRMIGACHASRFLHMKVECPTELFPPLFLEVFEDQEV
mouse Peroxisome Proliferator-activated Receptor gamma (PPARg), Pparg (gene 19016), sequence (P37238 whole entry, looked up, the tested form may be a part): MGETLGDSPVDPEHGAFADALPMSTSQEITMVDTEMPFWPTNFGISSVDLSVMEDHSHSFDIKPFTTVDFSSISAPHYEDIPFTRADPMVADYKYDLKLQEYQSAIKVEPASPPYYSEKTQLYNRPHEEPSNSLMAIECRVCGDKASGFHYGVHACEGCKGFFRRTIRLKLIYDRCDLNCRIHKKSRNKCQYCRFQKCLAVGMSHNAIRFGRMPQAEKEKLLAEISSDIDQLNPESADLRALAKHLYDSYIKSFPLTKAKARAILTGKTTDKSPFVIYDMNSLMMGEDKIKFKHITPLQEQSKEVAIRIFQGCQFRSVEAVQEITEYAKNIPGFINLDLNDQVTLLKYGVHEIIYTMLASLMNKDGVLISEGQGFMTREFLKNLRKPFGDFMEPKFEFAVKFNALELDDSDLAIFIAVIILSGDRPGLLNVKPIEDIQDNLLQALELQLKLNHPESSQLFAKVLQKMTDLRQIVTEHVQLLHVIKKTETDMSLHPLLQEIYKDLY
human Thyroid hormone Receptor alpha (TRa), THRA (gene 7067), sequence (P10827 whole entry, looked up, the tested form may be a part): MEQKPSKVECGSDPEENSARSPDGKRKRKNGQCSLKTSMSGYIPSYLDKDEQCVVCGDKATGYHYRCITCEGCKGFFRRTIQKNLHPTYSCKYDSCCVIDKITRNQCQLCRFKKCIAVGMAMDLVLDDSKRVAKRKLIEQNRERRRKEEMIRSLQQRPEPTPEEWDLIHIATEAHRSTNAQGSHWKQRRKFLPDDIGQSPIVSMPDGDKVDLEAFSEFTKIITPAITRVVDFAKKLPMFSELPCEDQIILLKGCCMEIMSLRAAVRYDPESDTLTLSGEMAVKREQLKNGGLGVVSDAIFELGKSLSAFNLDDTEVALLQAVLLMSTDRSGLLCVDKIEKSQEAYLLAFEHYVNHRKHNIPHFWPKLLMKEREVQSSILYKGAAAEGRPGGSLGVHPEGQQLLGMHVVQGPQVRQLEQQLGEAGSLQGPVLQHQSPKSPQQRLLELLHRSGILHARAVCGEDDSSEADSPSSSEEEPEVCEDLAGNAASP
Peroxisome proliferator-activated receptor gamma (Homo sapiens), sequence (P37231 whole entry, looked up, the tested form may be a part): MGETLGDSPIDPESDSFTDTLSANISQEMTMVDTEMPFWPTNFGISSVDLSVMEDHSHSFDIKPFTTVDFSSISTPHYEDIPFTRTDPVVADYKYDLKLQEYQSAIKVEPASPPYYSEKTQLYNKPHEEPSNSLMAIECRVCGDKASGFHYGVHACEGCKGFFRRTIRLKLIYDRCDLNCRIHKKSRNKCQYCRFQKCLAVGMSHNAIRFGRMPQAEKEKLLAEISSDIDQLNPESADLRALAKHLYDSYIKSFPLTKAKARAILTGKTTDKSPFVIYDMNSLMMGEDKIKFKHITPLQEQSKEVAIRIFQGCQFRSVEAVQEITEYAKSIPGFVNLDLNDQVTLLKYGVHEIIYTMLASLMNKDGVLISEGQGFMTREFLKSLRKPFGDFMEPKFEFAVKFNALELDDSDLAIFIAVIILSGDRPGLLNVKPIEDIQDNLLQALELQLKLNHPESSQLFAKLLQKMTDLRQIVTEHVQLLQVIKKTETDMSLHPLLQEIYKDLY
human Thyroid hormone Receptor beta (TRb), THRB (gene 7068), sequence (P10828 whole entry, looked up, the tested form may be a part): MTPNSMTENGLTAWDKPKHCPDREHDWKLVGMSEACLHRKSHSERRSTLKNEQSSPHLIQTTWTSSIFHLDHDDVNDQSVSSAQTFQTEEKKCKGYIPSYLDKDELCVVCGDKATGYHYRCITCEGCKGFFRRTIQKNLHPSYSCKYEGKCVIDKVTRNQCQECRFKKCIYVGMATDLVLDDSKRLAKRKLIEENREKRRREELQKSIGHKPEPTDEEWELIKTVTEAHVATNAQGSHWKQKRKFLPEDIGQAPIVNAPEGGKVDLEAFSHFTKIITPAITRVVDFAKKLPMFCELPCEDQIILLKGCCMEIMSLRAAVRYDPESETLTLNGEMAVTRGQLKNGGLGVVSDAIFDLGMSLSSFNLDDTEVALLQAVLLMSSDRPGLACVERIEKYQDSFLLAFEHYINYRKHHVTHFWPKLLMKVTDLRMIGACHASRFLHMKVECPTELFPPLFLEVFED
zebrafish Thyroid Hormone Receptor beta (TRb), thrb (gene 30607), sequence (Q9PVE4 whole entry, looked up, the tested form may be a part): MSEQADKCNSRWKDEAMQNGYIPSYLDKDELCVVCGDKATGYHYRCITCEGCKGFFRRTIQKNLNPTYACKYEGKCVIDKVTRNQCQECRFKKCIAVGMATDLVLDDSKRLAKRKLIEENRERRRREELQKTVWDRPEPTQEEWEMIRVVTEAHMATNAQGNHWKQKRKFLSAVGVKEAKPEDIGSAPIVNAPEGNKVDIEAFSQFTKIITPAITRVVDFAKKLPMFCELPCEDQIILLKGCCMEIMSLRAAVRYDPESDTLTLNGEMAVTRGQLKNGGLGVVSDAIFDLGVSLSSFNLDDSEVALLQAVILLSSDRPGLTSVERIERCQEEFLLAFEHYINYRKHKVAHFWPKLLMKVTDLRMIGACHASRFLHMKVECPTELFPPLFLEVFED
Nuclear receptor subfamily 1 group I member 2 (Mus musculus), sequence (O54915 whole entry, looked up, the tested form may be a part): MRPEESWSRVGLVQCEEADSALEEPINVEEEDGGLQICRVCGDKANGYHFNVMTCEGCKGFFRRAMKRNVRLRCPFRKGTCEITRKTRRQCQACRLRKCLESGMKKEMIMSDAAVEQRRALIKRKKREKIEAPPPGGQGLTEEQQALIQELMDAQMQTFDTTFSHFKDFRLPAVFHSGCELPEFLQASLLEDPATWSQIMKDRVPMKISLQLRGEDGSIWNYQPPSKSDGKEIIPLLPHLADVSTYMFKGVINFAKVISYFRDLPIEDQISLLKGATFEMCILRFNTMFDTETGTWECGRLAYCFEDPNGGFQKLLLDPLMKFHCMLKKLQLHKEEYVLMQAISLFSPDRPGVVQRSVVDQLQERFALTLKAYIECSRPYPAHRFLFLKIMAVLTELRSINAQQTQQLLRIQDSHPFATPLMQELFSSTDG

CCCCC(CC)C(=O)OCCOCCOCCOC(=O)C(CC)CCCC (stereo not drawn)
inactive: [1] | [2]

c1ccc2cc3ccccc3cc2c1
inactive: [3] | [4] | [5] | [6] | [7]

O=S(=O)(O)CCC(F)(F)C(F)(F)C(F)(F)C(F)(F)C(F)(F)C(F)(F)F
inactive: [1]

Cc1nc(-c2ccccn2)ncc1C(=O)Nn1cc(C)c2cc(F)ccc21
active: [3] 13.2 µM | [4] 4.1 µM | [5] 8.28 µM | [8] 22.5 µM | [6] 12.7 µM | [7] 9.57 µM

Cn1cc[nH]c1=S
inactive: [1] | [2]

CCCCN1C(=O)[C@@H]([C@H](O)C2CCCCC2)NC(=O)C12CCN(Cc1ccc(Oc3ccc(C(=O)O)cc3)cc1)CC2
inactive: [2]

CC(C)C(=O)Nc1ccc([N+](=O)[O-])c(C(F)(F)F)c1
active: [10] 53.9 µM | [11] 82.6 µM | [12] 100 µM | [15] 35.9 µM | [17] 65.2 µM | [18] 50.1 µM | [19] 42.2 µM | [20] 62.4 µM
inactive: [9] | [13] | [14] | [16] | [1] | [2]

c1ccc(C(O[C@@H]2CCCN(CCc3ccc4c(c3)OCO4)C2)c2ccccc2)cc1
inactive: [1] | [2]

O=S(=O)(O)c1ccc(N=Nc2c(O)ccc3cc(S(=O)(=O)O)ccc23)cc1
inactive: [3] | [4] | [5] | [6] | [7]

CCc1ccc(O)c(C(C)(C)C)c1
inactive: [1] | [2]

CCCCCCCCCCCCCCCCOS(=O)(=O)O
inactive: [2]

CCCCOC(=O)c1ccccc1
inactive: [1] | [2]
